{"source": "PubChem BioAssay AID1626", "about": "(SRMLSC, 2009)", "note": "Screen size: about 220,000 compounds; about 2,000 (0.91%) were called active. Inconclusive results (about 2%) are left out. Cut-off read from the data, not from the text of the source: inconclusive = inhibition above about 80% without an active follow-up result; inactive = below that; test concentration not stated here. Only a sample is shown. Results with a measured potency or affinity are listed apart.", "data": [{"experiment": "M. tuberculosis H37Rv growth inhibitors, H37Rv strain (AID 1626);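 note: bacteria incubated seven days before Alamar blue readout; 0% = bacteria only wells and 100% = bacteria with antibiotic wells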", "settings": "stronger effect = higher value, concentration not given here", "values": [{"smiles": "O=[N+]([O-])c1cccc(-c2noc(-c3cccs3)n2)c1", "inhibition": "0.93% (inactive)"}, {"smiles": "O=C(NCc1n[nH]c(=S)n1Cc1ccccc1)c1ccc(Cl)cc1Cl", "inhibition": "7.03% (inactive)"}, {"smiles": "COc1cccc(C2c3c(oc4ccccc4c3=O)C(=O)N2c2ccccn2)c1", "note": "(configuration not stated)", "inhibition": "-5.48% (inactive)"}, {"smiles": "COc1cc(OC)c(S(=O)(=O)NCc2ccco2)cc1S(=O)(=O)NCc1ccco1", "inhibition": "1.4% (inactive)"}, {"smiles": "Cc1ccc(Cl)cc1NC(=O)COC(=O)c1ccc(N2CCCC2)c([N+](=O)[O-])c1", "inhibition": "-3.66% (inactive)"}, {"smiles": "CCN1CC(CN(C)Cc2cn(-c3cccc(C)c3)nc2-c2cccc(F)c2)CC1=O", "note": "(configuration not stated)", "inhibition": "15.3% (inactive)"}, {"smiles": "Cc1cccc(-n2cc(CN3CCN(Cc4nccn4C)CC3)c(-c3cccc(F)c3)n2)c1", "inhibition": "27% (inactive)"}, {"smiles": "Cc1cccc(-n2cc(CN3CCN(c4ccccn4)CC3)c(-c3cccc(F)c3)n2)c1", "inhibition": "15.4% (inactive)"}, {"smiles": "Cc1ccc(-c2nn(-c3cccc(F)c3)cc2CN(Cc2nccn2C)C(C)C)o1", "inhibition": "22.5% (inactive)"}, {"smiles": "CCOC(=O)N1CCC(N(CCN(C)C)C(=S)Nc2cccc(OC)c2)CC1", "inhibition": "10% (inactive)"}, {"smiles": "CCn1ccnc1CNC(=O)c1cc(COc2ccc(F)cc2F)on1", "inhibition": "13.2% (inactive)"}, {"smiles": "CC(=O)N1CCN(C(=S)c2ccc(-c3ccc(Cl)cc3)o2)CC1", "inhibition": "4.85% (inactive)"}, {"smiles": "O=C(NC1=NCCS1)c1cc2ccccc2o1", "inhibition": "-1.2% (inactive)"}, {"smiles": "COc1ccccc1NC(=S)NC(=O)c1ccc(-c2ccc(Cl)cc2)o1", "inhibition": "79.3% (inactive)"}, {"smiles": "CCn1nnc(NC(=O)Cc2ccc(Cl)cc2)n1", "inhibition": "-0.3% (inactive)"}, {"smiles": "CCCn1nnc(NC(=O)c2ccc(-c3cccc(Cl)c3)o2)n1", "inhibition": "0.76% (inactive)"}, {"smiles": "CCc1nnc(NC(=O)c2ccc(-c3ccc(Cl)cc3)o2)s1", "inhibition": "3.33% (inactive)"}, {"smiles": "CCOC(=O)c1cc(CC)sc1N1C(=O)CC(Sc2ncccc2C(=O)O)C1=O", "note": "(configuration not stated)", "inhibition": "2.89% (inactive)"}, {"smiles": "Cc1ccc(S(=O)(=O)N(C)C)cc1NC(=O)C1CCC1", "inhibition": "-2.34% (inactive)"}, {"smiles": "CCOc1ccc(N(CC(=O)Nc2c(C)cccc2C)S(=O)(=O)c2c(C)[nH]c(=O)[nH]c2=O)cc1", "inhibition": "7.56% (inactive)"}, {"smiles": "CCn1c(N2CCN(C(=O)/C=C/c3ccccc3)CC2)nc2ccccc21", "inhibition": "0.45% (inactive)"}, {"smiles": "CC(C)Cn1c(N2CCN(C(=O)c3cccs3)CC2)nc2ccccc21", "inhibition": "-13.3% (inactive)"}, {"smiles": "CCOc1ccc(CC(=NCCc2ccccc2)C2=C(O)CC(C)(C)CC2=O)cc1OCC", "inhibition": "6.31% (inactive)"}, {"smiles": "CCn1c(SCC(=O)Nc2ccc3c(c2)OCCO3)nnc1-c1c[nH]c2ccccc12", "inhibition": "-6.16% (inactive)"}, {"smiles": "O=C(Nc1cccc(C(F)(F)F)c1)c1cc(-c2cccs2)on1", "inhibition": "-6.91% (inactive)"}, {"smiles": "COc1cccc(C(=O)Nc2nnc(-c3cccs3)s2)c1", "inhibition": "8.53% (inactive)"}, {"smiles": "O=C(Nc1nn[nH]n1)c1cccc(Oc2ccccc2)c1", "inhibition": "-4.2% (inactive)"}, {"smiles": "O=C(Nc1nnc(-c2cccs2)o1)c1ccco1", "inhibition": "71.2% (inactive)"}, {"smiles": "CCCCNc1ccc(S(N)(=O)=O)cc1[N+](=O)[O-]", "inhibition": "-3.02% (inactive)"}, {"smiles": "COC(=O)C1C(O)=C(C=Nc2cccc3ccccc23)C(=O)CC1(C)C", "note": "(configuration not stated)", "inhibition": "55% (inactive)"}, {"smiles": "COC(=O)C1C(O)=C(C=Nc2ccccc2)C(=O)CC1(C)C", "note": "(configuration not stated)", "inhibition": "18% (inactive)"}, {"smiles": "CC1CCN(C(=O)c2ccc(N3CC4CC(C3)c3cccc(=O)n3C4)c([N+](=O)[O-])c2)CC1", "note": "(configuration not stated)", "inhibition": "-2.48% (inactive)"}, {"smiles": "Nc1cc(=O)[nH]c(SCC(=O)Nc2ccccc2Sc2ccccc2)n1", "inhibition": "0.31% (inactive)"}, {"smiles": "Nn1c(SCc2ccc(F)cc2)nnc1-c1cccnc1", "inhibition": "0.75% (inactive)"}, {"smiles": "Cc1ccc2nc(N=C(N)N)nc(C)c2c1", "inhibition": "8.48% (inactive)"}, {"smiles": "CCCC(=O)N/C(N)=N/c1nc(C)c2cc(C)ccc2n1", "inhibition": "31.5% (inactive)"}, {"smiles": "Cc1cc(C)c2nc(/N=C(\\N)NC(=O)c3ccccc3)nc(C)c2c1", "inhibition": "5.97% (inactive)"}, {"smiles": "Cc1nc(/N=C(\\N)Nc2ccccc2)nc2ccccc12", "inhibition": "-4.15% (inactive)"}, {"smiles": "O=C(NCCNC(=O)c1ccc([N+](=O)[O-])cc1)c1ccncc1", "inhibition": "-5.65% (inactive)"}, {"smiles": "O=S(=O)(Nc1cccc2cn[nH]c12)c1ccc(F)cc1", "inhibition": "-1.2% (inactive)"}, {"smiles": "CC(=O)NCCOc1ccc2oc3ccccc3c2c1", "inhibition": "14.2% (inactive)"}, {"smiles": "C/C(=N\\OCC(=O)NC12CC3CC(CC(C3)C1)C2)c1cc2ccccc2o1", "inhibition": "24.4% (inactive)"}, {"smiles": "O=C(c1ccccc1)N1CCCC(C(=O)N2CCN(c3ccccc3)CC2)C1", "note": "(configuration not stated)", "inhibition": "-13.7% (inactive)"}, {"smiles": "OC(COCC(F)(F)C(F)(F)C(F)(F)C(F)F)Cn1c2ccccc2c2ccccc21", "note": "(configuration not stated)", "inhibition": "47.2% (inactive)"}, {"smiles": "CC(=O)N(C)c1ccc(OCC(O)Cn2c3ccc(Cl)cc3c3cc(Cl)ccc32)cc1", "note": "(configuration not stated)", "inhibition": "-0.39% (inactive)"}, {"smiles": "CCn1c(SCC(=O)Nc2nc(C)cs2)nnc1-c1cccnc1", "inhibition": "10.4% (inactive)"}, {"smiles": "O=C(NCc1cccnc1)c1ccc(-c2ccc(Cl)cc2)o1", "inhibition": "-1.29% (inactive)"}, {"smiles": "O=C(NCc1cccnc1)/C(=C/c1ccc(-c2cccc(Cl)c2)o1)S(=O)(=O)c1ccccc1", "inhibition": "56.8% (inactive)"}, {"smiles": "CC(=O)Nc1nc2ccccc2n1CCN(C)C", "inhibition": "-1.12% (inactive)"}, {"smiles": "CC(=O)NCc1nc2ccccc2n1Cc1ccccc1C", "inhibition": "-1.94% (inactive)"}, {"smiles": "CC(=O)NCCc1nc2ccccc2n1Cc1ccccc1", "inhibition": "2.23% (inactive)"}, {"smiles": "CC(=O)NCCCc1nc2ccccc2n1Cc1ccccc1C", "inhibition": "-3.1% (inactive)"}, {"smiles": "CCn1c(NCc2ccccc2Cl)nc2ccccc21", "inhibition": "1.72% (inactive)"}, {"smiles": "Cc1ccccc1Cn1c(C(C)O)nc2ccccc21", "note": "(configuration not stated)", "inhibition": "1.24% (inactive)"}, {"smiles": "CCC(=O)Nc1nonc1-c1nc2ccccc2n1Cc1cccc2ccccc12", "inhibition": "20.3% (inactive)"}, {"smiles": "CCS(=O)(=O)c1nc2ccccc2n1Cc1ccccc1Cl", "inhibition": "0.3% (inactive)"}, {"smiles": "Cc1cc(C)c(C(=O)Nc2ccc(Br)c(C(F)(F)F)c2)c(C)c1", "inhibition": "50.8% (inactive)"}, {"smiles": "C=CCN(C(=O)CNC(=O)c1ccco1)C(C(=O)NC1CCCCC1)c1ccccc1", "note": "(configuration not stated)", "inhibition": "-3.02% (inactive)"}, {"smiles": "COc1ccc2nc3sc(C(=O)NCCN4CCc5ccccc5C4)cc3cc2c1", "inhibition": "11.3% (inactive)"}, {"smiles": "Cn1c(CCNC(=O)OC(C)(C)C)n[nH]c1=S", "inhibition": "-7.46% (inactive)"}, {"smiles": "CC12CCC(C(=O)Nc3ccccc3N3CCOCC3)(CC1=O)C2(C)C", "note": "(configuration not stated)", "inhibition": "-3.66% (inactive)"}, {"smiles": "O=c1[nH][nH]cc1C=Nc1ccc(Cl)cc1", "inhibition": "4.25% (inactive)"}, {"smiles": "COc1cccc(N=Cc2c[nH][nH]c2=O)c1", "inhibition": "-5.96% (inactive)"}, {"smiles": "C/[N+]([O-])=C/c1c(OCc2ccc(Cl)cc2Cl)ccc2ccccc12", "inhibition": "10.9% (inactive)"}, {"smiles": "Cc1c(C(=O)Nc2ccc(F)cc2)c2ccccn2c1CCc1ccncc1", "inhibition": "1.73% (inactive)"}, {"smiles": "Cc1ccc(C)c(Cn2c(=O)n(CCC(=O)NCc3ccco3)c(=O)c3sccc32)c1", "inhibition": "-2.02% (inactive)"}, {"smiles": "O=C1CC(c2ccco2)CC2=C1C(c1ccccc1)n1nc(C(F)(F)F)nc1N2", "note": "(configuration not stated)", "inhibition": "2.19% (inactive)"}, {"smiles": "CCOC(=O)c1sc(NC(=O)COC(=O)CNC(=O)C2CCCCC2)c(C(=O)OCC)c1C", "inhibition": "-1.65% (inactive)"}, {"smiles": "O=C(COc1nc2ccccc2nc1N1CCOCC1)NC1CCCCC1", "inhibition": "5.49% (inactive)"}, {"smiles": "CC(=O)Nc1ccc(S(=O)(=O)N2CCN(c3nnnn3-c3ccccc3)CC2)cc1", "inhibition": "-0.88% (inactive)"}, {"smiles": "O=S(=O)(CS(=O)(=O)c1ccc(Cl)cc1)c1ccc(Cl)cc1", "inhibition": "6.17% (inactive)"}, {"smiles": "c1ccc(-c2nc(C3CCCCC3)no2)cc1", "inhibition": "3.47% (inactive)"}, {"smiles": "c1ccc(-c2cc(-c3nc(-c4ccccn4)no3)c3ccccc3n2)cc1", "inhibition": "9.71% (inactive)"}, {"smiles": "O=C(CN1CCCCC1)c1ccc(OC(F)F)cc1", "inhibition": "-5.74% (inactive)"}, {"smiles": "c1ccc(N2CCOCC2)c(Nc2nc3ccccc3n3cnnc23)c1", "inhibition": "8.42% (inactive)"}, {"smiles": "c1ccc(N2CCCCC2)c(Nc2nc3ccccc3n3cnnc23)c1", "inhibition": "14.3% (inactive)"}, {"smiles": "Nc1cc(OC(=O)c2cccs2)nn1S(=O)(=O)c1ccc(F)cc1", "inhibition": "5.67% (inactive)"}, {"smiles": "Cc1ccc(NC(=O)Cn2c(O)c(N=NC(=O)c3cc([N+](=O)[O-])ccc3O)c3ccccc32)cc1", "inhibition": "45.8% (inactive)"}, {"smiles": "Cc1cc(Cl)nc(-n2nc(C)cc2C)n1", "inhibition": "-0.69% (inactive)"}, {"smiles": "Cc1cc(C)n(-c2nc3ccccc3nc2N2CCC(C)CC2)n1", "inhibition": "2.59% (inactive)"}, {"smiles": "Cc1cc(N2CCN(c3ccccc3)CC2)nc(N)n1", "inhibition": "-2.3% (inactive)"}, {"smiles": "Cc1cc(N2CCN(c3ccccc3)CC2)nc(-c2ccccc2)n1", "inhibition": "-10.3% (inactive)"}, {"smiles": "O=c1cn[nH]c2ccccc12", "inhibition": "-1.28% (inactive)"}, {"smiles": "CCOc1cc(/C=N\\NC(=O)C2C(=O)NCC2c2ccccc2)ccc1OC", "note": "(configuration not stated)", "inhibition": "-8.61% (inactive)"}, {"smiles": "Cc1c(Br)ccc(NC(=O)CCN2C(=O)C3C4CCC(C4)C3C2=O)c1C", "note": "(configuration not stated)", "inhibition": "-22.5% (inactive)"}, {"smiles": "CCOC(=O)c1c(N2C(=O)C3CC(C)=C(C)CC3C2=O)sc(C)c1C", "note": "(configuration not stated)", "inhibition": "-1.38% (inactive)"}, {"smiles": "COc1ccc(NC(=O)CNc2ccc(C#N)cc2)cc1", "inhibition": "-4.76% (inactive)"}, {"smiles": "N#Cc1ccccc1NC(=O)CNc1ccc(Cl)c(C(F)(F)F)c1", "inhibition": "1.74% (inactive)"}, {"smiles": "COc1ccc(NC(=O)CNc2cccc(C#N)c2)cc1Cl", "inhibition": "-9.7% (inactive)"}, {"smiles": "COc1ccccc1NC(=O)CNc1ccc(F)c(Cl)c1", "inhibition": "-4.82% (inactive)"}, {"smiles": "Cc1noc(C)c1/C=N/Nc1ccccn1", "inhibition": "-11.2% (inactive)"}, {"smiles": "COC(=O)c1ccccc1NC(=O)c1sc(N)nc1C", "inhibition": "-3.82% (inactive)"}, {"smiles": "CCC/C=C1/CCCOC(C(=O)NCc2ccccc2)(C(F)(F)F)C1", "note": "(configuration not stated)", "inhibition": "-24.5% (inactive)"}, {"smiles": "O=C(Nc1ccc(-c2csc(Nc3cccc(C(F)(F)F)c3)n2)cc1)c1ccccc1", "inhibition": "0.91% (inactive)"}, {"smiles": "O=C(Nc1ccc(-c2csc(Nc3ccccc3)n2)cc1)c1cc([N+](=O)[O-])cc(C(F)(F)F)c1", "inhibition": "50.3% (inactive)"}, {"smiles": "O=C(Nc1ccc(-c2csc(Nc3ccccc3)n2)cc1)c1cccc(C(F)(F)F)c1", "inhibition": "14.9% (inactive)"}, {"smiles": "O=C(Nc1cccc(-c2csc(Nc3cccc(C(F)(F)F)c3)n2)c1)c1cc([N+](=O)[O-])cc(C(F)(F)F)c1", "inhibition": "-8.7% (inactive)"}]}]}
